Source: article PMC4336329 (PLoS ONE, 2015)
Out of some 310,000 compounds screened, about 14,000 (4.5%) showed an effect of 50% or more. The effect is printed as a negative number. The entries come from a sample that favours strong results as a whole.

The compounds below were run against human ether-à-go-go-related gene (hERG) potassium channel (human, UniProt Q12809) (assay: primary screen, population patch clamp on CHO cells stably expressing hERG; higher = less effect of the substance).
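Note: peak tail current of the secondary pulse compared with the same well before compound.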

Chain of human ether-à-go-go-related gene (hERG) potassium channel (Q12809 whole entry, looked up): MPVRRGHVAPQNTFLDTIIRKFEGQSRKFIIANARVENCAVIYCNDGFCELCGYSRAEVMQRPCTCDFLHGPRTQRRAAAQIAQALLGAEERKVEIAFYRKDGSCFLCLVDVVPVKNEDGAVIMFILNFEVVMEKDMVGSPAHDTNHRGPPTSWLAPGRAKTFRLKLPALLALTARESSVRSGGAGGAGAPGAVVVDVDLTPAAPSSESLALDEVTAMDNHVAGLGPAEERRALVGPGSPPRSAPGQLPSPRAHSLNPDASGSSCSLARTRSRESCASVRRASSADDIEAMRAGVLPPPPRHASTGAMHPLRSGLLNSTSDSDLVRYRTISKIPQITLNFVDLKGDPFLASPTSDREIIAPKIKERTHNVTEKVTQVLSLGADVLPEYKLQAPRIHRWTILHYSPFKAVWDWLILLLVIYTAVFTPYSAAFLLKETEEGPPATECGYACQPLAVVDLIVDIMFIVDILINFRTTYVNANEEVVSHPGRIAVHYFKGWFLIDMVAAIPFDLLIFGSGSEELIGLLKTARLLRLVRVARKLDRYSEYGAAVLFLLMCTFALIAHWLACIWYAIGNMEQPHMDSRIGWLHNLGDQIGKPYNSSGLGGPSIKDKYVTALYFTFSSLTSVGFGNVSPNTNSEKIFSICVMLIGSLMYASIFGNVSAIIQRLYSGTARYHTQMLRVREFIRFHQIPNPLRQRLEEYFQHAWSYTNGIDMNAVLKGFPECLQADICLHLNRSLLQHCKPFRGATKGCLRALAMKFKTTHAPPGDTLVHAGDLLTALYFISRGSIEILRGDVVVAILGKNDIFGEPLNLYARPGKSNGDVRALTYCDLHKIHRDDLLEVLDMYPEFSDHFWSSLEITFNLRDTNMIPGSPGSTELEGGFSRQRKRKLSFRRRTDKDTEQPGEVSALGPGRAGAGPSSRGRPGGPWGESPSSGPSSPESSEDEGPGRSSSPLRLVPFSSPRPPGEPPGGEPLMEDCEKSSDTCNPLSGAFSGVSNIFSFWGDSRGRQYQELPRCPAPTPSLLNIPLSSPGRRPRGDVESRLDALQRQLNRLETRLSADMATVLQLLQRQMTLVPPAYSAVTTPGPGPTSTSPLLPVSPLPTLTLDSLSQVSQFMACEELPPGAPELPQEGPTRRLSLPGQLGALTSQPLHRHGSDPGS

Row | SMILES | hERG current change (%, negative = inhibition) at 10uM [%]
1 | CCCCNC(=O)C1CCN(Cc2ccc(OCc3ccccc3)c(OC)c2)CC1.O=C(O)C(=O)O | -67.2
2 | CC(C)[C@H](NC(N)=O)C(=O)NCCc1ccc(Cl)cc1Cl | -27
3 | Cc1ccc(-n2c(O)c(C=NCc3ccccn3)c3ccccc3c2=O)cc1C | -11.5
4 | C/C(=N\Nc1ccccc1C(=O)O)c1ccncc1 | 0.449
5 | COc1cccc(C(=O)NCCSCc2ccccc2Cl)c1 | -53.2
6 | Cc1cc(-c2ccco2)n2c(nc3ccccc32)c1C#N | -25.9
7 | Cc1nnc(NNS(=O)(=O)c2ccc(Cl)cc2)[nH]c1=O | -17.3
8 | Cc1csc2nc(CSc3ccc(Cl)cc3)cn12 | -27.3
9 | CN(c1ccc(C(=O)N2CCCCC2)cc1)S(C)(=O)=O | 10.6
10 | CCOC(=O)c1ccc2nc(C)cc(Nc3cccc(C(=O)O)c3)c2c1 | 5.41
11 | Cc1cccc(CC2SC(N)=NC2=O)c1.Cl (stereo not drawn) | 19.9
12 | CCOC(=O)C1=NN(c2ccc(F)cc2)C2=NC(C)=C(C(=O)OC)C(c3cccs3)N12 (stereo not drawn) | -2.17
13 | CN(CCC#N)C(=O)COC(=O)c1ccc(Cl)c(S(N)(=O)=O)c1 | 21.8
14 | CCOC(=O)N1CCN(Cc2ccccn2)CC1.O=C(O)C(=O)O | 0.59
15 | Cn1c(CC(=O)Nc2ccccc2Cl)nnc1SCC(=O)NC1=NCCS1 | 14.7
16 | Clc1ccccc1/C=C/c1nc(-c2cccnc2)no1 | 6.16
17 | Cc1ccc(S(=O)(=O)N/N=C\c2cn(CC(N)=O)c3ccccc23)cc1C | 5.21
18 | COc1ccc(C(=O)C2CCCN(C(=O)c3cccc(Cn4cccn4)c3)C2)cc1F (stereo not drawn) | -14.5
19 | BrC(/C=C\c1ccccc1)=N/Nc1nc(N2CCOCC2)nc(N2CCOCC2)n1 | -39
20 | Cc1ccccc1N1CCN(CC(=O)NCc2ccc(Cl)cc2)CC1 | -27
21 | Cc1ccc(C(=O)C(C)OC(=O)CN2C(=O)NC3(CCCC3)C2=O)cc1C (stereo not drawn) | 9.76
22 | c1ccc(-c2csc3nnc(SCc4ccc5c(c4)OCO5)n23)cc1 | -71.4
23 | COC(=O)c1ccc(/C=C/c2c(-c3ccc(OC)cc3)oc3ccc(N4CCOCC4)cc23)cc1 | 25.7
24 | CCSc1ncnc2c(C#N)c3n(c12)CCCCC3 | -23.8
25 | CC(=O)Nc1nc(N)n(-c2ccccc2)n1 | 3.2
26 | Cc1ccc(S(=O)(=O)Cc2ccc(C(=O)N3CCN(c4ccc(F)cc4)CC3)o2)cc1 | -69.5
27 | NC(=O)COC(=O)c1ccc(-c2ccccc2)cc1 | 14.2
